From ChEMBL document CHEMBL3988442, “University of Dundee, Small-Polar-MMV Screening Library” (2021) come the findings set out here.

For some of these results: Measured potencies and affinities stand elsewhere.

Parameters in all cases: scale not given: direction of the effect not stated beside the values
Test [1] addresses Protein translocase subunit SecA (Escherichia coli (strain K12)) (UniProt P10408). Description: Assay to Identify E. coli SecA ATPase Inhibitors. In kind it is functional. The settings on record: 30 µM.
Test [2] addresses T1, Ubiquitin-activating enzyme e1, putative (Leishmania donovani (strain BPK282A1)) (UniProt E9BSI1).
T1 sequence (whole entry): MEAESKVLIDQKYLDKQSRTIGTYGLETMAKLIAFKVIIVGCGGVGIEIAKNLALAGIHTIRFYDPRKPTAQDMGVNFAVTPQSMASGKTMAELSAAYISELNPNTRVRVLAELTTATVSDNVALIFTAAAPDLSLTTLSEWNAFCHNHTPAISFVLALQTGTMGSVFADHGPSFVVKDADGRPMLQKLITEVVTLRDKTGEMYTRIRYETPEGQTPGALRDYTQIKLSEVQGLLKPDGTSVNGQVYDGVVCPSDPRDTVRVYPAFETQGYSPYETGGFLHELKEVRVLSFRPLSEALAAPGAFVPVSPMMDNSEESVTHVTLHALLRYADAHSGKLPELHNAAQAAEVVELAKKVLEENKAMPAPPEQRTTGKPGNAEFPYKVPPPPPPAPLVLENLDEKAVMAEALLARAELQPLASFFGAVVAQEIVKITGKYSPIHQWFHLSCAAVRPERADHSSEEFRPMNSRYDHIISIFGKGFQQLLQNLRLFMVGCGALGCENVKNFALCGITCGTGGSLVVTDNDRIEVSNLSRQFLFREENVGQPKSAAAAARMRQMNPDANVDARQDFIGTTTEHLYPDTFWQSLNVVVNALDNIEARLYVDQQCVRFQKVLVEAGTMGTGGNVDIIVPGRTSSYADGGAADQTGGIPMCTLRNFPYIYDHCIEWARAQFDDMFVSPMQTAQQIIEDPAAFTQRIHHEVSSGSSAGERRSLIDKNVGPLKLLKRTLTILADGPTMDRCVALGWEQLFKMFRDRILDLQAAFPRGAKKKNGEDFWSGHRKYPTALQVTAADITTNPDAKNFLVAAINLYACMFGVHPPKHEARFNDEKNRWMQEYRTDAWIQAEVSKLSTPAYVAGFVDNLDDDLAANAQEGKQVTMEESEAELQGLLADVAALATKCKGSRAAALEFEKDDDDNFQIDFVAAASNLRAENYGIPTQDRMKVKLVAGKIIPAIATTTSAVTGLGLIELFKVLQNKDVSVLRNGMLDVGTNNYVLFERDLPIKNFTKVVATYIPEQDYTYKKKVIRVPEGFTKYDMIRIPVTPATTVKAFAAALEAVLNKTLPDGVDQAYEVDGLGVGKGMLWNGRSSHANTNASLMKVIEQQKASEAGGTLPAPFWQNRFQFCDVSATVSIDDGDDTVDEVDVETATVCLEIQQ
Description: Leishmania donovani Ubiquitin Activating Enzyme (LdE1). The settings on record: 30 µM. In kind it is functional.

Test [3] has as its target AMP-activated protein kinase, AMPK (Homo sapiens) (UniProt P54646+O43741+P54619+Q9UGJ0+Q9Y478+Q13131+Q9UGI9). Put plainly: AMP-dependent Kinase enzyme assay. An in vitro enzyme assay that detects ADP turnover that is directly proportional to AMPK activity. This uses naive AMPK that is activated during the assay with MK-8722. In kind it is functional. Conditions: 30 µM.

Test [4] addresses Sialic acid-binding Ig-like lectin 9 (Homo sapiens) (UniProt Q9Y336). Description: Hs-Siglec9 ALPHAscreen SOP 20170721. Conditions: 10 µM. (Bead proximity is the source of the signal in Alpha formats.)
The next test deals with Trypanosoma cruzi. Put plainly: Trypanosoma cruzi phosphomannomutase and mannose-1-phosphate guanylyltransferase assay. It is filed as functional. The settings on record: 10 µM.
The target in test [5] is T2, Arginase-2, mitochondrial (Homo sapiens) (UniProt P78540).
T2 sequence (whole entry): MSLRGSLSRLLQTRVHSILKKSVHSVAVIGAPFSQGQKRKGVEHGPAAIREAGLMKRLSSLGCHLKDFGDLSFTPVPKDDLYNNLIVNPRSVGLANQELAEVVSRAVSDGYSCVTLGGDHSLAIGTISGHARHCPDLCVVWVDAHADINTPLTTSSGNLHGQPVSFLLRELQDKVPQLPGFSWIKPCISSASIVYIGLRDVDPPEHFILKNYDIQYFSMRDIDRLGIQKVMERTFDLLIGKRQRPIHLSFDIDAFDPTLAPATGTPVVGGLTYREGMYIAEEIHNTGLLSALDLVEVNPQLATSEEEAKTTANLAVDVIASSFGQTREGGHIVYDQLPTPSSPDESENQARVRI
Put plainly: in vitro enzyme assay to detect the production of urea directly proportional to the activity of Arginase II. Also: in the data most compounds retested in dose-response had high values. It is filed as functional. Conditions: 33.3 µM.

The target of test [6] is T3, Proteasome subunit beta (Trypanosoma cruzi) (UniProt O96673).
T3 sequence (whole entry): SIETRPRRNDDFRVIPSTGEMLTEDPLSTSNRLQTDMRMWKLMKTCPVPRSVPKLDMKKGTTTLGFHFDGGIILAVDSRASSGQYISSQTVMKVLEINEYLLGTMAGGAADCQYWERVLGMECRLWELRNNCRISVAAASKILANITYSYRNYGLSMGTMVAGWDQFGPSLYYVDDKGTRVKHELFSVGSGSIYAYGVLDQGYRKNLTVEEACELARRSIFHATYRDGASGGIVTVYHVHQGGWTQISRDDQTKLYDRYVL
Put plainly: Trypanosoma cruzi proteasome chymotrypsin-like activity (TcProtChymo) assay. Also: in the data most compounds retested in dose-response had high values. Conditions: 9.37 µM. It is filed as functional.

A further test is filed under the species Homo sapiens. Put plainly: To identify inhibition of the IFN signalling (Jak-Stat) pathway via expression of an eGFP reporter gene under the control of an IFN-stimulated response element (ISRE) containing MxA promoter. It is filed as functional. The settings on record: 30 µM. For orientation: A reporter such as luciferase makes a cellular process visible.

Test [7] deals with T4, Tyrosyl-tRNA synthetase, putative (Trypanosoma cruzi (strain CL Brener)) (UniProt Q4DSP6).
T4 sequence (whole entry): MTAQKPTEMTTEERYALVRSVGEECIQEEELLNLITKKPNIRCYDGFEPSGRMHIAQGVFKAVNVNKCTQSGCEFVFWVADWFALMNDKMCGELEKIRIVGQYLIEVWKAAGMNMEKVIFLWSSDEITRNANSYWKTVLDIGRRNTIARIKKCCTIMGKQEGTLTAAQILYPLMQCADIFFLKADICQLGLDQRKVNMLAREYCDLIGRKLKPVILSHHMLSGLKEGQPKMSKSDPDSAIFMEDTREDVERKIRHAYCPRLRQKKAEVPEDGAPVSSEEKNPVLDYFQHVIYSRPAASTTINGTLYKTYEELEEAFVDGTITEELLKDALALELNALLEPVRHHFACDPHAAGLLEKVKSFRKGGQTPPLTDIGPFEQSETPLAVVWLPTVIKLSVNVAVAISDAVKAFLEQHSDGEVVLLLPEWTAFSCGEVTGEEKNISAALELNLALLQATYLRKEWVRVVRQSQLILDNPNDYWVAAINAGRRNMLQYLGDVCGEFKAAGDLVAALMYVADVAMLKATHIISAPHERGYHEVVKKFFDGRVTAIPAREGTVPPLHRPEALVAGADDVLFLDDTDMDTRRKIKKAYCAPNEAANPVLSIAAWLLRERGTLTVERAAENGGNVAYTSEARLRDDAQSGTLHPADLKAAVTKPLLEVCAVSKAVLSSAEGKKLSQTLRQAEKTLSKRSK
Put plainly: Trypanosoma cruzi tyrosyl tRNA synthetase (TcYRS) _High Tyrosine SOP. Also: in the data most compounds retested in dose-response had high values. The settings on record: 30 µM. It is filed as functional.

Test [8] addresses T4, Tyrosyl-tRNA synthetase, putative (Trypanosoma cruzi (strain CL Brener)). Description: Trypanosoma cruzi tyrosyl tRNA synthetase (TcYRS) SOP. The settings on record: 30 µM. It is filed as functional.
For test [9], the target named is Chromo domain-containing protein 1 (Saccharomyces cerevisiae (strain ATCC 204508 / S288c) (Baker's yeast)) (UniProt P32657). Description: ScCHD-1 Enzyme Inhibition Assay. Also: in the data most compounds retested in dose-response had high values. It is filed as functional. Conditions: 30 µM.
Sequence of Chromo domain-containing protein 1 (Saccharomyces cerevisiae (strain ATCC 204508 / S288c) (Baker's yeast)) (P32657 whole entry, the tested form may be a part): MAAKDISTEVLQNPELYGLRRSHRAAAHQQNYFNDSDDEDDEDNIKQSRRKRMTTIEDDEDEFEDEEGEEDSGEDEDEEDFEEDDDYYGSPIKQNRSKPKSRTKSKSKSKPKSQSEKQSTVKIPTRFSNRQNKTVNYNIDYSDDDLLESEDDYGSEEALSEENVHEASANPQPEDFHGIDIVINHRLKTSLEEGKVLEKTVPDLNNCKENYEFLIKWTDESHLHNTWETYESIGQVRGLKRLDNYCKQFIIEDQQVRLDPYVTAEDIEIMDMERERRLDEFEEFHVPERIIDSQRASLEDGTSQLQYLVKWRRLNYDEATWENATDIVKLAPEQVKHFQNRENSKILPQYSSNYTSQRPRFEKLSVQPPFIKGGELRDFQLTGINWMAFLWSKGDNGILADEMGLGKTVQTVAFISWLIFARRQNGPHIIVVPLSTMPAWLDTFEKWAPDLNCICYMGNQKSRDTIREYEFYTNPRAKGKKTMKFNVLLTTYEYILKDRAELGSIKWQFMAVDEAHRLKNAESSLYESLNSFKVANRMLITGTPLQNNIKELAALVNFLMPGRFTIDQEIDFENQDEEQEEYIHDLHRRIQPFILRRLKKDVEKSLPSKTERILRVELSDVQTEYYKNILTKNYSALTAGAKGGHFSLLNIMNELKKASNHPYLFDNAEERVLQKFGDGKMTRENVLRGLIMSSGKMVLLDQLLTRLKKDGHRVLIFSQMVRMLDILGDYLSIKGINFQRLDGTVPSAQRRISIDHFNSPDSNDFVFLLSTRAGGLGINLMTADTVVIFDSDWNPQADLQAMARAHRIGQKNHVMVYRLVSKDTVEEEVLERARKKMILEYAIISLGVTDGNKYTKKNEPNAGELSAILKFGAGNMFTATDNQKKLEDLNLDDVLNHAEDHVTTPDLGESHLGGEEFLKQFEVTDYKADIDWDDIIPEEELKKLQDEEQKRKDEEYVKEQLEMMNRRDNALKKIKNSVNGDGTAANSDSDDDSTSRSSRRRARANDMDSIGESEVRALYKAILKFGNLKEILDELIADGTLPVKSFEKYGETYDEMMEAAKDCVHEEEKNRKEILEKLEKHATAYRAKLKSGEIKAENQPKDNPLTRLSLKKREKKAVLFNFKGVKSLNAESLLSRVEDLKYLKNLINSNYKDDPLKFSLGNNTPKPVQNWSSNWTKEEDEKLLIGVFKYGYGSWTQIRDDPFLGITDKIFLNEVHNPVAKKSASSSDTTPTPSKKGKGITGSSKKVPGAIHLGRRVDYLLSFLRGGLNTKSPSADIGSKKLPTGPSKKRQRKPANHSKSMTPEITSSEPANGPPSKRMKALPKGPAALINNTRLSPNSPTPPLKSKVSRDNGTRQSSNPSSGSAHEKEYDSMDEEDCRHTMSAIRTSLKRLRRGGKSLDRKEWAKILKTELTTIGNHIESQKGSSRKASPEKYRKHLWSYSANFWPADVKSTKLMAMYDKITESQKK

Sequence of Protein translocase subunit SecA (Escherichia coli (strain K12)) (P10408 whole entry): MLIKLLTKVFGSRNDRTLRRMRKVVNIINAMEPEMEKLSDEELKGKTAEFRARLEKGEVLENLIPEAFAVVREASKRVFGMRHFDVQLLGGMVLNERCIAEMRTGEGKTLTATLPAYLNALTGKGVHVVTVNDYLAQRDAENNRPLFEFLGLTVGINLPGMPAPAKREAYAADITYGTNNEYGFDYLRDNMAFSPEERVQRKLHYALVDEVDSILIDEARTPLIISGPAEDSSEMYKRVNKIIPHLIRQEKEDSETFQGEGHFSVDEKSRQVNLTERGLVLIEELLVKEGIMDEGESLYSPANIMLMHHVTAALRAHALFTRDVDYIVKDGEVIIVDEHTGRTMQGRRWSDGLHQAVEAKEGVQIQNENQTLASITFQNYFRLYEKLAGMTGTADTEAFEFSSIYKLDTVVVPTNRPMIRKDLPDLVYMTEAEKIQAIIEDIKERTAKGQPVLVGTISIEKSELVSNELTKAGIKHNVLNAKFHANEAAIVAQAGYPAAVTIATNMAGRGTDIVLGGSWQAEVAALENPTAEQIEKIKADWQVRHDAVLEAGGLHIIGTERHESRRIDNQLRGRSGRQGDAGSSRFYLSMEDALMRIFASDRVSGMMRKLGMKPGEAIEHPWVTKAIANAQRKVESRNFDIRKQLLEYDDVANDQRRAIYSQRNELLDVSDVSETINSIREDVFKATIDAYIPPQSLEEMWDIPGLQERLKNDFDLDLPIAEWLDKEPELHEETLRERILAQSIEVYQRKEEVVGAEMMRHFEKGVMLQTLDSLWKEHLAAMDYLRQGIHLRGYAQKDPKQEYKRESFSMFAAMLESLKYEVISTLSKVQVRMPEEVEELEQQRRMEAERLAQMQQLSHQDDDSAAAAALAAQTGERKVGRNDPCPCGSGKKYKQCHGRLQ
Sequence of Sialic acid-binding Ig-like lectin 9 (Homo sapiens) (Q9Y336 whole entry): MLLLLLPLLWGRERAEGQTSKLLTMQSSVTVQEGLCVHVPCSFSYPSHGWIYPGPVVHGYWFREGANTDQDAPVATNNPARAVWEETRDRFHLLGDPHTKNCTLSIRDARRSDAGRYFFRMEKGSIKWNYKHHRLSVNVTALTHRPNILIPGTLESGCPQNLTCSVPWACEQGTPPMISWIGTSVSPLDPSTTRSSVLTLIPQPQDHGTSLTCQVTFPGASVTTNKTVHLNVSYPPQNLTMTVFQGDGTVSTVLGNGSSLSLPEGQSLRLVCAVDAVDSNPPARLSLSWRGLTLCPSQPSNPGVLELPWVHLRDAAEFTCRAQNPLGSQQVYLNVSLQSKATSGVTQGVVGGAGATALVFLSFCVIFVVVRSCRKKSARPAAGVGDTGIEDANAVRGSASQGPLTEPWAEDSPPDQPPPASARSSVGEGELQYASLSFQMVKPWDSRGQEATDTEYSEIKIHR

For the molecule `CN(CCCc1ccccc1)Cc1nc2c(cnn2C)c(=O)[nH]1`, the Percent Effect in test [1] is -1.94%; in test [2] it was 8.11%; in test [3] it was -7.46%; in test [4] it was -2.26%; in the test with Trypanosoma cruzi, -7.26%; in test [5] it was 2.4%. In addition, the Percent Effect was 5.95% in test [6]; 18.9% in the test listed under Homo sapiens; 4.43% in [7]; 13.6% in [8]; -1.12% in test [9].
As to `COc1ccc(-c2nnc(SC(C)C(=O)NC3CC3)[nH]2)c(OC)c1` (stereo unspecified), the Percent Effect in test [1] is -8.04%; in [2] it was 15.8%; in test [3], 1.94%; in test [4] it was -2.88%; with Trypanosoma cruzi, 2.63%; in [5] it was -2.37%. Also, the Percent Effect was 13.3% in [6]; 71.7% in the test filed under Homo sapiens; 6.38% in [7]; 18.2% in [8]; -7.11% in [9].
Regarding `Cn1ncc2c1C(COCC1CC1)CN(Cc1ccc(F)cc1)C2` (stereo unspecified), the Percent Effect in test [1] is -0.87%; in [2], 18.9%; in [3], 3.73%; in test [4], -11.9%; with Trypanosoma cruzi, -1.07%; in [5], 0.955%. Besides, the Percent Effect was 8.12% in test [6]; 23.2% in the test filed under Homo sapiens; 2.16% in test [7]; 15.4% in test [8]; -6.67% in test [9].
`COc1cc(CCC(=O)NCC2CCCN2C)ccc1OCC(F)(F)F` (stereo unspecified): the Percent Effect in test [1] was -2.12%; in [2], 7.89%; in test [3], -14%; in test [4] it was 4.13%; in the test with Trypanosoma cruzi, -0.0934%; in test [5], -2.88%. Besides, the Percent Effect in test [6] is 11.4%; in the test listed under Homo sapiens, 14.2%; in [7], 5.42%; in test [8], 16.1%; in [9], -7.41%.
`Cn1ccnc1CN1CCC2(CC1)CC(Oc1cccnc1)C2`: the Percent Effect in test [1] is -2.04%; in test [2], 8%; in test [3] it was 4.85%; in test [4], 10.2%; with Trypanosoma cruzi, -1.35%; in test [5] it was -23.8%. For the same molecule, the Percent Effect in [6] was 1.88%; in the test listed under Homo sapiens it was 6.63%; in test [7], 10.4%; in [8], 22.5%; in test [9], -6.08%.
Regarding `O=C(NC1CCN(c2snc3ccccc23)CC1)C1CCC1`, the Percent Effect in [1] was -4.68%; in test [2], 16.5%; in test [3] it was -3.67%; in test [4] it was 3.44%; in the test with Trypanosoma cruzi it was -1.74%; in test [5], -1.07%. The Percent Effect in test [6] is 9.43%; in the test filed under Homo sapiens it was 21.9%; in [7], 4.17%; in [8], 20.2%; in test [9] it was -33%.
In the case of `Cc1ccc(NC(=O)Cn2cc(I)cn2)cc1`, the Percent Effect in test [1] is -4.63%; in test [2], -4.17%; in test [3] it was -12.3%; in [4], 3.22%; in the test on Trypanosoma cruzi it was -2.82%; in [5] it was -1.32%. The Percent Effect in test [6] was 6.32%; in the test filed under Homo sapiens, 28.2%; in test [7], -4.21%; in test [8], -7.69%; in [9], 3.77%.
In the case of `CCOC(=O)N1CCN(Cc2ccc(OCc3nccn3C)cc2)CC1`, the Percent Effect was -5.3% in [1]; 23.4% in test [2]; 3.48% in [3]; -0.124% in test [4]; 0.562% with Trypanosoma cruzi; 1.42% in [5]. The Percent Effect was 13.7% in test [6]; 11.1% in the test filed under Homo sapiens; 9.71% in test [7]; 14.6% in test [8]; -7.78% in test [9].
Regarding `N#Cc1ccccc1N1CCCN(C(=O)CCn2cccn2)CC1`, the Percent Effect was -6.4% in test [1]; 15.2% in test [2]; 5.53% in test [3]; 0.749% in [4]; 5.19% in the test with Trypanosoma cruzi; -0.76% in test [5]. Besides, the Percent Effect in [6] was 6.8%; in the test listed under Homo sapiens it was 3.94%; in [7], 5.42%; in test [8] it was 16.5%; in [9], -6.74%.
On to `CCNC(=O)N1CCCCC1CCNS(C)(=O)=O` (stereo unspecified), for which the Percent Effect was -1.55% in test [1]; 5.41% in test [2]; -3.93% in [3]; 3.76% in test [4]; 8.3% in the test with Trypanosoma cruzi; -3.33% in [5]. For the same molecule, the Percent Effect in test [6] is 13.3%; in the test filed under Homo sapiens it was 6.93%; in test [7], 7.94%; in test [8], 9.76%; in test [9], -1.52%.
Consider `Cc1nn(C)c(N(C)C)c1CNCc1cccc(CN(C)C(C)C)c1`, for which the Percent Effect in [1] was -3.75%; in [2], 13.5%; in test [3], -10.9%; in [4], 25.4%; in the test with Trypanosoma cruzi, 3.03%; in test [5] it was 10.7%. For the same molecule, the Percent Effect in test [6] is 9.87%; in the test listed under Homo sapiens, -7.67%; in test [7] it was 5.38%; in test [8], 21%; in test [9], -8.38%.
